The record followed here is PubChem BioAssay (NCI).

This is part of a sample that, as a whole, favours compounds with a hit. Of some 83,000 tested, about 20% had one in any assay.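 Values shown are percent growth following 48 h exposure of cells in 96-well plates to a single concentration of compound; below 10 was considered active.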 A number with no mark means an inactive call. Active and inactive are the calls of the source.

Common to all, as to assay: NCI-60 one-dose screen, 48 h (100 = growth as untreated, 0 = no growth, -100 = all killed)
In one test the test system is SK-MEL-2 melanoma. Conditions: 10 µM unless noted.
Another test deals with EKVX NSCLC. The settings on record: 10 µM unless noted.
The subject of a further test is SN12C renal. The settings on record: 10 µM unless noted.
The next test relates to UO-31 renal. The settings on record: 10 µM unless noted.
A further test has as its system TK-10 renal. Conditions: 10 µM unless noted.
In another test the test system is ACHN renal. The settings on record: 10 µM unless noted.
The next test has as its system CAKI-1 renal. Conditions: 10 µM unless noted.
In a further test the test system is A498 renal. Conditions: 10 µM unless noted.
Another test concerns CCRF-CEM leukemia. The settings on record: 10 µM unless noted.
For another test, the system named is MOLT-4 leukemia. The settings on record: 10 µM unless noted.
Another test has as its system SR leukemia. Conditions: 10 µM unless noted.
The next test has as its system RPMI-8226 leukemia. Conditions: 10 µM unless noted.
In a further test the test system is OVCAR-8 ovarian. The settings on record: 10 µM unless noted.
Another test deals with OVCAR-5 ovarian. Conditions: 10 µM unless noted.
For another test, the system named is OVCAR-4 ovarian. Conditions: 10 µM unless noted.
Another test has as its system SK-OV-3 ovarian. The settings on record: 10 µM unless noted.
A further test concerns IGROV1 ovarian. The settings on record: 10 µM unless noted.
The test system of another test is OVCAR-3 ovarian. Conditions: 10 µM unless noted.
Another test has as its system HS 578T breast. The settings on record: 10 µM.
The subject of a further test is NCI/ADR-RES ovarian. Conditions: 10 µM unless noted.

With `COc1ccc2[nH]c(O)c(/C=c3/ccc4c(c3)N=C(c3ccc(C(F)(F)F)cc3)N=4)c2c1`, the growth in the test with SK-MEL-2 melanoma was 104%; with EKVX NSCLC, 82.4%; with SN12C renal, 79.9%; in the test with UO-31 renal, 91.3%; in the test with TK-10 renal, 131%; in the test with ACHN renal, 78%. The growth is 55.6% in the test on CAKI-1 renal; 71.7% with A498 renal; 23.2% in the test with CCRF-CEM leukemia; 48% with MOLT-4 leukemia; 62.6% with SR leukemia; 77.1% in the test with RPMI-8226 leukemia. The growth with OVCAR-8 ovarian is 87.1%; in the test with OVCAR-5 ovarian, 113%; in the test with OVCAR-4 ovarian, 80.5%; with SK-OV-3 ovarian, 112%; in the test on IGROV1 ovarian it was 55.2%; in the test with OVCAR-3 ovarian it was 77.5%. Further, the growth is 72.8% with HS 578T breast and 84.7% in the test with NCI/ADR-RES ovarian.

Regarding `Oc1c(C(c2ccc(F)cc2)N2CCCCC2)ccc2cncnc12` (stereo not given), the growth in the test on SK-MEL-2 melanoma is -16.6% (active); in the test with EKVX NSCLC it was 16.9%; with SN12C renal, 10%; in the test with UO-31 renal, 11%; in the test on TK-10 renal, 9.03% (active); in the test on ACHN renal, 10.9%. For the same molecule, the growth in the test on CAKI-1 renal was 19%; in the test with A498 renal, -8.07% (active); in the test with CCRF-CEM leukemia it was 18.5%; in the test with MOLT-4 leukemia it was 13.1%; in the test with SR leukemia it was 15.7%; in the test on RPMI-8226 leukemia it was 22.1%. Besides, the growth was 8.68% (active) in the test on OVCAR-8 ovarian; 22.3% in the test with OVCAR-5 ovarian; 5.59% (active) in the test on OVCAR-4 ovarian; -14.9% (active) in the test with SK-OV-3 ovarian; 9.64% (active) in the test on IGROV1 ovarian; 11.1% in the test with OVCAR-3 ovarian. Further, the figures for the growth in the test with HS 578T breast and in the test with NCI/ADR-RES ovarian were 13% and 20.3%, respectively.

`c1ccc(C(Nc2ccccn2)(c2ccccc2)c2ccccc2)cc1`: the growth with SK-MEL-2 melanoma was 74.5%; in the test with EKVX NSCLC, 38.1%; in the test on SN12C renal, 75.9%; with UO-31 renal, 35.4%; with TK-10 renal, 85.5%; in the test with ACHN renal it was 69.3%. Moreover, the growth in the test with CAKI-1 renal is 63.3%; in the test on A498 renal it was 72%; with CCRF-CEM leukemia, 81.2%; in the test on MOLT-4 leukemia it was 66.3%; in the test on SR leukemia, 97%; in the test with RPMI-8226 leukemia, 34.7%. Moreover, the growth with OVCAR-8 ovarian is 70.4%; with OVCAR-5 ovarian it was 77.6%; in the test with OVCAR-4 ovarian, 79.9%; in the test with SK-OV-3 ovarian it was 67.5%; with IGROV1 ovarian it was 88.7%; with OVCAR-3 ovarian it was 82%. Moreover, the growth in the test on HS 578T breast was 93.4%; with NCI/ADR-RES ovarian, 63.3%.

Turning to `C/C(=N\NC(=S)N1CCCCC1)c1ccccn1`, the growth in the test with SK-MEL-2 melanoma is 34.3%; with EKVX NSCLC, -4.33% (active); with SN12C renal, 21%; with UO-31 renal, -13.6% (active); with TK-10 renal it was 22.4%; in the test with ACHN renal, 17.3%. Further, the growth was -4% (active) in the test with CAKI-1 renal; -13.5% (active) in the test on A498 renal; 8.62% (active) in the test on CCRF-CEM leukemia; -3.73% (active) with MOLT-4 leukemia; -7.37% (active) in the test with SR leukemia; -19.4% (active) in the test on RPMI-8226 leukemia. Moreover, the growth in the test on OVCAR-8 ovarian is 16%; with OVCAR-5 ovarian, 29.3%; with OVCAR-4 ovarian, -30.6% (active); in the test with SK-OV-3 ovarian, 27.6%; in the test with IGROV1 ovarian it was 11.2%; in the test with OVCAR-3 ovarian it was -12.9% (active). In addition, the growth is 16.8% with HS 578T breast and 15.2% with NCI/ADR-RES ovarian.

For the molecule `O=C(Nc1ccc(Br)cc1)Nc1ccccc1Cl`, the growth was 92% in the test on SK-MEL-2 melanoma; 70.9% in the test on EKVX NSCLC; 84.7% with SN12C renal; 58.9% in the test on UO-31 renal; 125% in the test on TK-10 renal; 84.4% in the test with ACHN renal. The growth is 55.2% in the test on CAKI-1 renal; 86.9% in the test with A498 renal; 94.8% in the test on CCRF-CEM leukemia; 63.9% with MOLT-4 leukemia; 84.9% in the test with SR leukemia; 50% in the test on RPMI-8226 leukemia. For the same molecule, the growth with OVCAR-8 ovarian is 79.8%; in the test on OVCAR-5 ovarian, 90.1%; in the test on OVCAR-4 ovarian it was 75.1%; in the test on SK-OV-3 ovarian, 84.6%; with IGROV1 ovarian, 63.9%; in the test with OVCAR-3 ovarian it was 88.1%. In addition, the growth with HS 578T breast was 99.7%; in the test with NCI/ADR-RES ovarian it was 80%.

As to `O=C1c2ccccc2C(=O)c2c1oc1ccc3ccccc3c21`, the growth is 101% with SK-MEL-2 melanoma; 72.6% in the test with EKVX NSCLC; 83.2% with SN12C renal; 61% with UO-31 renal; 169% in the test with TK-10 renal; 79.4% in the test on ACHN renal. Also, the growth in the test with CAKI-1 renal is 90.3%; in the test on A498 renal, 88.5%; in the test with CCRF-CEM leukemia, 94.8%; in the test with MOLT-4 leukemia it was 104%; in the test with SR leukemia, 60.8%; in the test on RPMI-8226 leukemia, 75.9%. For the same molecule, the growth was 88.2% in the test with OVCAR-8 ovarian; 130% with OVCAR-5 ovarian; 34.1% in the test with OVCAR-4 ovarian; 114% with SK-OV-3 ovarian; 80.2% with IGROV1 ovarian; 39.4% with OVCAR-3 ovarian. Also, the growth with HS 578T breast was 85.7%; in the test on NCI/ADR-RES ovarian it was 79.4%.

Turning to `O=C(OCc1ccc2c(Cl)cc(Cl)c(O)c2n1)c1cc2ccccc2[nH]1`, the growth is -54.6% (active) in the test with SK-MEL-2 melanoma; -71.9% (active) in the test on EKVX NSCLC; -60.6% (active) with SN12C renal; -100% (active) with UO-31 renal; -94.1% (active) in the test on TK-10 renal; -96.7% (active) with ACHN renal. Also, the growth in the test with CAKI-1 renal is -98% (active); in the test with A498 renal, -78.4% (active); in the test on CCRF-CEM leukemia, 0% (active); in the test with MOLT-4 leukemia, -8.99% (active); in the test with SR leukemia, 0.939% (active); in the test on RPMI-8226 leukemia, -37.4% (active). Moreover, the growth was -24.9% (active) in the test with OVCAR-8 ovarian; -55.2% (active) in the test with OVCAR-5 ovarian; -70.4% (active) in the test with OVCAR-4 ovarian; 67.5% in the test on SK-OV-3 ovarian; -89.5% (active) in the test with IGROV1 ovarian; -92.1% (active) in the test with OVCAR-3 ovarian. In addition, the figures for the growth in the test with HS 578T breast and in the test on NCI/ADR-RES ovarian were -14.4% (active) and -35.3% (active), respectively.
